“And” between values parts separate entries of the source, which are not always exact repeats. Equal values may be shown once. Among all 290,000 compounds or so, about 27,000 (9.3%) were called active. This is one part of a sample in which actives are shown more often than they occur. Cut-off read from the data, not from the text of the source: active = inhibition mostly above about 28% (no sharp cut-off); inactive = mostly below about 43%.
assay: A qHTS for Small Molecule Inhibitors of Shiga Toxin; conditions: Vero cells, Shiga toxin protein synthesis inhibition reporter; at 38.7 µM, active compounds read high; note: 0% is about no effect

SMILES | inhibition
Cc1cccc(OCC(=O)Nc2ccccc2F)c1 | 74.7% (active)
Cc1ccc(CNC(=O)C2(C(F)(F)F)C/C(=C\Cc3ccccc3)CCCO2)o1 (stereo not drawn) | -4.26% (inactive) and 0.0699% (inactive)
COc1ccccc1C(=O)NCc1nnc(SC(C)C(=O)Nc2nccs2)n1C (stereo not drawn) | 10.7% (inactive)
CCCCN(CCCC)CCNC(=O)CN1C(=O)COc2ccc(S(=O)(=O)N3CCOCC3)cc21 | -2.7% (inactive)
CCOC(=O)c1cc(=O)c2ccc(OCc3ccccc3)cc2o1 | -1.81% (inactive)
FC(F)Oc1ccc(NC(=S)NCc2ccco2)cc1Cl | 9.56% (inactive)
CCCC(=O)Nc1c(O)c2ccccc2[nH]c1=O | 25.5% (inactive)
Cc1ccc(C(=O)/C=C/c2c(C)nn(-c3ccccc3)c2Cl)cc1 | 45.2% (active)
Cc1cccc(-n2c(O)c(C=NC34CN5CN(CN(C5)C3)C4)c(=O)[nH]c2=O)c1 | 19.9% (inactive)
CC(C)CNS(=O)(=O)c1ccc(CCC(=O)NCc2ccc(Cl)cc2)cc1 | -10.9% (inactive)
COc1ccc(CNC(=O)[C@H](Cc2c[nH]c3ccccc23)NC(C)=O)cc1OC | -6.62% (inactive)
Cc1cccc(NC(=O)c2ccc3ccccc3n2)n1 | 80.6% (active)
Cc1ccc2nc(S(=O)(=O)O)[nH]c2c1 | -4.97% (inactive)
CC(C)C(=O)Nc1ccc2oc(=O)ccc2c1 | 31% (inactive)
Cc1ccc(OCCOCCOc2ccc(Br)cc2/C=N\NC(=O)c2ccncc2)cc1 | -5.78% (inactive)
CC(=O)c1cccc(S(=O)(=O)N2CCC(n3nnc4cc(F)ccc43)CC2)c1 | 7.77% (inactive)
CCc1nnc(NC(=O)c2nc3nccc(C)n3n2)s1 | 2.51% (inactive)
O=C(NCc1cccnc1)C(=O)Nc1nc(-c2ccccc2)cs1 | 98% (active)
CCCc1cc(=O)[nH]c(SCC(=O)Nc2sc3c(c2C#N)CCCC3)n1 | -2.72% (inactive)
COCC1CCCN(C(=O)c2ccc3oc(C(C)C)nc3c2)C1 (stereo not drawn) | 13.8% (inactive)
CC1CCN(C(=O)Cn2cc(C(=O)c3ccco3)c3ccccc32)CC1 | 21.4% (inactive)
Cc1ccc(NC(=O)Cn2nnc(C(=O)NCc3ccco3)c2N)c(C)c1 | -2.94% (inactive)
Cc1nc2cc(NC(=O)Nc3cccc(F)c3)ccc2n1C | 27.6% (active)
Cc1cccn2c(=O)c3cc(C(=O)NCCN4CCOCC4)c(=N)n(Cc4cccnc4)c3nc12 | -22.4% (inactive)
O=C(NNC(=S)NC1CC2CCC1C2)c1ccc(Cl)cc1 (stereo not drawn) | 12.4% (inactive)

SMILES | inhibition
O=C(CSc1nc2ccccc2s1)Nc1ccc(C(=O)O)cc1 | -1.35% (inactive)
COc1ccc(S(=O)(=O)c2c[nH]c(=S)[nH]c2=O)cc1Cl | -4.21% (inactive)
Cc1nc2sc(C(=O)c3ccccc3)c(N)c2c2c1CCCC2 | 18.1% (active)
O=C(O)CCCn1cc(NC(=O)COc2cccc(Cl)c2)cn1 | 12.7% (inactive)
CCN(C(=O)CSc1ncn[nH]1)c1cccc2ccccc12 | 9.31% (inactive)
COC(=O)c1ccccc1N=Nc1c(C)[nH][nH]c1=O | 1.81% (inactive)
O=C(CCCCCNC(=O)c1ccccc1)N/N=C/c1ccccc1 | 11% (inactive)
Cc1cc(C)cc(N(CC(=O)NC2CCCC2)C(=O)CCC(=O)Nc2nccs2)c1 | 20.2% (inactive)
O=C(CN1CCN(C(=O)C2CCCO2)CC1)Nc1c(Cl)cccc1Cl (stereo not drawn) | -6.84% (inactive)
Cc1ccc(C)c(N2CCN(C(=O)CCCn3c(=O)c4cccn4c4cccnc43)CC2)c1 | -8.84% (inactive)
C/C(=N/NC(=O)C1COc2ccccc2O1)c1ccco1 (stereo not drawn) | 3.3% (inactive)
Cc1ccc(SCC(=O)c2cc(C)c(OC(=S)N(C)C)c(C)c2)cc1 | 37.1% (inactive)
CSc1ccc(NC(=O)/C=C/C(=O)O)cc1 | 18.3% (inactive)
C/C(=N\NC(=O)c1ccc(C)cc1)C1C(=O)c2ccccc2C1=O | 40.4% (active)
O=c1oc2ccccc2c(CNc2ccccc2)c1[N+](=O)[O-] | 11.8% (inactive)
COc1ccc(C(=O)NC2CC2)cc1OC1CCN(C/C=C/c2ccccc2)CC1 | -9.42% (inactive)
CCOc1ccc(C2NC(=S)NC3=C2CCc2ccccc23)cc1 (stereo not drawn) | 50.5% (active)
CCOC(=O)C1(Cc2ccccc2C)CCCN(C(=O)CCc2c(C)noc2C)C1 (stereo not drawn) | 15.6% (inactive)
COc1ccc2cc(S(=O)(=O)Nc3ccccn3)ccc2c1 | -1.18% (inactive)
CCCOc1ccc(Cn2ccnc2)cc1[N+](=O)[O-] | -8.54% (inactive)
O=C(c1ccc(F)cc1)n1c(=S)nc2ccccn21 | 82.6% (active)
O=c1c2ccccc2nnn1CSc1nnnn1-c1ccccc1 | 62.9% (inactive)
CCN(CC)c1ccc(/C=N/NC(=O)CNC(=O)c2cccnc2)cc1 | -12.8% (inactive)
COc1ccc(OC)c(NC(=O)CN(C)CCOc2ccc(Br)cc2)c1 | -23.8% (inactive)
Cc1noc(C)c1-c1ccc2ncnc(NC(C)c3ccco3)c2c1 (stereo not drawn) | 30.2% (inactive)

SMILES | inhibition
Clc1cccc(-c2nc3nc4ccccc4nc3n2Cc2ccco2)c1 | 75.4% (active)
O=C(Nc1ccc(Sc2ccc(Br)cc2)cc1)c1ccco1 | 60.3% (active)
O=C(c1cccc(-n2cccc2)c1)N1CCN(S(=O)(=O)c2ccc(F)cc2)CC1 | -1.04% (inactive)
CC(C)CNS(=O)(=O)c1ccc(C(=O)Nc2ccc3c(c2)OCO3)cc1 | -14.7% (inactive)
COC(=O)c1ccc(NCC(=O)c2ccccc2)cc1 | 85.2% (active)
Cc1ccccc1OCC(=O)Nc1nc(C)c(C(=O)N(C)C)s1 | 13.1% (inactive)
COc1ccc(-c2nn(CCC#N)cc2C(=O)Nc2ccc(C(C)=O)cc2)cc1 | 25.5% (inactive)
Cc1ccc(S(=O)(=O)Cc2cc(-c3ccc(Cl)cc3)no2)cc1 | 8.79% (inactive)
CCOC(=O)CSc1nnc(-c2ccncc2)o1 | -2.72% (inactive)
CCn1ccnc1CN(C)C(=O)c1cc(COc2ccc(Cl)cc2OC)on1 | 49.5% (active)
CC(=O)N1CCc2c(sc(NC(=O)CCS(=O)(=O)c3ccccc3)c2C#N)C1 | 17.3% (inactive)
N#C/C(=C(/O)COC(=O)COc1ccc(Cl)cc1)c1nc2ccccc2[nH]1 | -6.24% (inactive)
COc1ccc(NC(=O)c2ccc(C#CC(C)(C)O)cc2)cc1 | 28% (inactive)
CCOCCCN(C)C1CCN(C(=O)c2oc3ccccc3c2NC(=O)Cc2cccc([N+](=O)[O-])c2)CC1 | 18.7% (inactive)
O=C(Nc1cccc([N+](=O)[O-])c1)c1ccc2c(c1)OCO2 | 58.7% (active)
Cc1ccc(CN(CC(=O)NCC2CCCO2)S(=O)(=O)c2ccc(C)cc2)cc1 (stereo not drawn) | -7.48% (inactive)
COCCCNC(=O)CNC(=O)c1nn(-c2ccc(OC)cc2)c(=O)c2ccccc12 | -3.74% (inactive)
CC1CCN(C(=O)c2ccccc2NC(=O)Cc2ccccc2)CC1 | 13.5% (inactive)
CCCCN1C(=O)/C(=C2/Sc3ccc(Cl)cc3N2CC)SC1=S | 1.9% (inactive)
Cc1ccc(-c2c3c(=O)n(C)c(=O)n(C)c3cn2-c2ccccc2O)cc1 | 38.5% (inactive)
CN1CCc2ccccc2C1Cc1ccccc1NC(=O)c1sc2ccccc2c1Cl (stereo not drawn) | -2.62% (inactive)
Cc1ccccc1C(CC(=O)c1cccs1)C(C#N)C#N (stereo not drawn) | 60.4% (active)
N#Cc1c(-c2ccc(F)cc2)nc(-c2ccccc2)[nH]c1=O | -4.47% (inactive)
Nc1nonc1-n1nnc(C(=O)N/N=C/C2CCCCC2)c1-c1ccccc1 | -3.16% (inactive)
O=C(NCCCN1CCCCC1)C1CC(=O)N(CCc2ccccc2)C1 (stereo not drawn) | -8.56% (inactive)

SMILES | inhibition
O=C(Nc1ccc(Br)cn1)c1ccc([N+](=O)[O-])cc1Cl | 119% (active)
Cn1c(S(=O)(=O)O)nc2ccccc21 | -9% (inactive)
CN1CCN(S(=O)(=O)c2cccc(C(=O)Nc3cccc(S(N)(=O)=O)c3)c2)CC1 | 13.4% (inactive)
C/C(=N\Nc1nc(Nc2ccccc2)nc(N2CCOCC2)n1)c1cccs1 | -5.79% (inactive)
COc1cc(NC(=O)C2CCN(c3cnccn3)CC2)cc(OC)c1 | -1.63% (inactive)
Cc1cccc(OCc2ccc(C(=O)Nc3ccc(F)cc3)cc2)c1 | -8.13% (inactive)
COc1cc(CNc2ncn[nH]2)ccc1OCc1ccccc1C | 67.9% (active)
O=C(Nc1nonc1-c1ccc(Cl)cc1)c1ccco1 | 6.78% (inactive)
CC(=O)c1ccc(NC(=O)CCc2nnc3ccc(NCc4ccco4)nn23)cc1 | 49.7% (active)
C/C(=N\NC(=O)Cc1ccc(F)cc1)c1ccc(F)cc1 | 11.6% (inactive)
COc1ccc(C(C)NC(=O)C2CCCC2)cc1 (stereo not drawn) | -3.92% (inactive)
Cc1c(C(=O)Nc2ccccc2)sc2nc3n(c(=O)c12)CCCCC3 | 95.7% (active)
COc1cccc(CNC(=O)CCC2CCCN(C(=O)c3ccc(F)c(Cl)c3)C2)c1 (stereo not drawn) | 0.606% (inactive)
Cn1cnnc1SCC(=O)NNC(=O)COc1ccc(Br)cc1 | 1.38% (inactive)
O=C(NCc1ccccc1Cl)C1CCCN1S(=O)(=O)c1ccc(F)cc1 (stereo not drawn) | -12.5% (inactive)
CCCC(=O)Nc1cccc(-c2cn3ccsc3n2)c1 | 22.4% (inactive)
CCn1c(SCC(=O)Nc2ccc3c(c2)OCCO3)nnc1-c1ccncc1 | 24.3% (inactive)
COCCNC(=O)CCCN1C(=O)c2ccccc2Sc2ncccc21 | -19.8% (inactive)
CCOC(=O)CSc1nnc(-c2ccc([N+](=O)[O-])cc2)o1 | 7.13% (inactive)
Cc1[nH]n(C(N)=S)c(=O)c1N=Nc1ccc(Cl)cc1Cl | 44.3% (active)
CC(C)(CNC(=O)Cc1ccc(Cl)cc1Cl)N1CCOCC1 | 2.65% (inactive)
O=C(CSc1ccccc1)Nc1ccc(C(=O)Nc2cccc(O)c2)cc1 | 65.7% (active)
O=C(N/N=C/c1ccc2c(c1)OCO2)C(=O)N1CCCC1 | 76.5% (active)
